Screens from PubChem.
TexasRed fluor – Total Fluorescence Counterscreen for Inhibitors of the Interaction of Thyroid Hormone Receptor and Steroid Receptor Coregulator 2; TRb/SRC2 Texas Red total fluorescence interference; Potency, µM (titrated, usually from 106 µM), for inactives: at the top dose fluorescence change, negative = quenching; 0.29% of 280,000 active; AID 1479, 2009; active = well fitted curve in either direction with a large enough effect; inconclusive = small, poorly fitted or top-dose-only effect; note: potency is the fitted concentration of half-maximal effect
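Human TRb ligand-binding domain at 0.6 uM with 20 nM Texas Red SRC2 peptide in Tris buffer containing 1 uM T3 and 5% DMSO, incubated with compound 5 h at ambient temperature. Total fluorescence (555/632 nm) calculated as parallel + 2 × perpendicular.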
RGS12 GoLoco inh – qHTS Assay for Inhibitors of RGS12 GoLoco Motif Activity (Red Fluorophore). Guanine nucleotide-binding protein G(i) subunit alpha-1 (Homo sapiens), P63096. Gai1:RGS12 GoLoco peptide FP, rhodamine, 10 min. Potency, µM (highest dose often 61.6 µM), for inactives: at the top dose activity, negative = inhibition, actives largely listed as inhibitors. 0.44% of 230,000 active; active = well fitted inhibition curve with a large enough effect, not every such curve was filed as active; inactive = no such curve, though single readings can be large or run the other way; note: potency is the fitted concentration of half-maximal effect; nearly all actives have a fitted effect of over 30% in size
TRb-SRC2 inh – qHTS for Inhibitors of the Interaction of Thyroid Hormone Receptor and Steroid Receptor Coregulator 2; Potency, µM (top dose mostly 106 µM), without a hit: at the highest dose activity change, negative = inhibition, actives largely listed as inhibitors; TRbeta-SRC2 peptide binding, fluorescence polarization; receptor liganded with 1 µM T3; Thyroid hormone receptor beta (Homo sapiens), P10828; 0.065% of 280,000 active; active = well fitted inhibition curve with a large enough effect; inconclusive = small, poorly fitted or top-dose-only effect, or effect the other way;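 note: potency is the fitted concentration of half-maximal effect; plate controls were bound peptide for no effect and peptide without receptor for full effect; nearly all actives have a fitted effect of over 50% in size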
Target sequence (P10828 whole entry, looked up): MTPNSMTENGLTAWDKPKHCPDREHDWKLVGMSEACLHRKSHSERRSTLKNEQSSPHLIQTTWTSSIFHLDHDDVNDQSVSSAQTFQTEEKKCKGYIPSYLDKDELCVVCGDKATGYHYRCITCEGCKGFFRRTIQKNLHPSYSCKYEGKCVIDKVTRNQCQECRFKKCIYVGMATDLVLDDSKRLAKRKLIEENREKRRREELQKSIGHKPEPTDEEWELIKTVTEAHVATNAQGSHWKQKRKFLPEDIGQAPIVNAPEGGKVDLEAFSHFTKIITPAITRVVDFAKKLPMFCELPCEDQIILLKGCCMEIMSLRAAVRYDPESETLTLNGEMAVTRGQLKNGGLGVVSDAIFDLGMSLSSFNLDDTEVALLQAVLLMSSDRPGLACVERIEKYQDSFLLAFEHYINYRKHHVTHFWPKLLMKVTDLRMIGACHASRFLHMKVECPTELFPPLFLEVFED
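Each compound concentration gave % activity, normalized to unbound and bound Texas Red SRC2 controls, from polarization read after 5 hr ambient incubation with T3-loaded human TRb LBD.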
Coupling enz – qHTS Assay for Inhibitors of Fructose-1,6-bisphosphate Aldolase from Giardia Lamblia: Coupling assay counterscreen; coupling enzyme system counterscreen, AmpLite Red fluorescence; activity change, negative = inhibition, % at 58.2 µM, hits read low; 0.67% of 290,000 active; in the data active = activity change below about -30%
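Activity here indicates interference with the coupling reaction, not aldolase inhibition. Compounds at 57.5 uM final met coupling enzymes for 10 min at RT; substrate and AmpLite Red detection followed, with a 525/598 nm fluorescence read after 20 min.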
* = called active by the depositor; ? = inconclusive; . = not tested or not shown; ! = repeats disagree; [ ] = remark or other dose. This is a sample that favours compounds with a hit; in the whole collection about 0.93% have one here. Unless noted, % is set by controls: 0 for no effect and ±100 for the full control effect.

SMILES	TexasRed fluor	RGS12 GoLoco inh	TRb-SRC2 inh	Coupling enz
O=C(O)CCc1ccc(-c2ccccc2)n1-c1cccc(Br)c1	-3%	.	1%	.
CCCCOc1ccc(C2OC34CCCCC3C(C#N)(C#N)C2(C#N)C(=N)O4)cc1 (configuration not stated)	3%	25µM*	-13%	-4
CN(C)c1ccc(N/C=C/C(=O)c2ccccc2)cc1	45µM*[fluorescent]	68%	32µM*	-21
NC(=O)NOC[C@@H]1NC(=O)NC1=O	.	8%[14.2 µM]	.	.
CO[C@H]1C=CO[C@@]2(C)Oc3c(C)c(O)c4c(O)c(c(C=NN5CCN(C6CCCC6)CC5)c(O)c4c3C2=O)NC(=O)C(C)=CC=C[C@H](C)[C@H](O)[C@@H](C)[C@@H](O)[C@@H](C)[C@H](OC(C)=O)[C@@H]1C	-3%	24%	1%	-26
CCc1nn2c(-c3ccccc3OC)ccnc2c1-c1ccc(F)cc1	8.9µM*[quencher]	.	-9%	.
COc1ccccc1-c1nnc(SCCOc2ccccc2C)o1	-14%	.	-1%	.
COc1ccc(C(=O)c2coc(-c3ccccc3C(=O)O)c2C(=O)O)cc1	-6%	0%	-1%	-2
CCn1c(O)c(C#N)c(C)cc1=O	-2%	9%	0%	-26
O=C1C(Nc2ccccc2)=C(N2CCCCC2)C(=O)c2ccccc21	-2%	-6%	2%	-50*
CCCCN1C(=O)N(C)C2NC(=O)NC21 (configuration not stated)	-1%	2%	0%	3
Cc1nn(C(C)(C)C)c(NC(=O)c2ccccc2)c1C#N	.	.	.	-1
Oc1ccc2ccccc2c1/C=N/c1nc2c(s1)CCCC2	-27%	-13%	?	-40*
CCOC(=O)c1c(NC(=O)CSc2cn(CCNC(=O)c3ccc(OC)c(OC)c3)c3ccccc23)sc2c1CCC2	-1%	.	9%	.
CC(=O)CSc1nnc2cc(C)c3cc(C)cc(C)c3n12	25µM*[quencher]	.	-14%	.
CCC(=O)[C@@]1(C)[C@H](C)C[C@@H]2[C@@H]3CCC4=CC(=O)C=C[C@@]4(C)[C@H]3[C@H](O)C[C@]21C	-3%[53 µM]	1%[21.6 µM]	3%[53 µM]	0
CC(C)(C)c1ccc(-c2cn(-c3ccc(Br)cc3)c3[n+]2CCCS3)cc1	-5%	35µM*	-2%	1
O=C1C(Nc2cccc(O)c2)=C(N2CCCCC2)C(=O)c2ccccc21	-2%[53 µM]	-13%	-14%[53 µM]	-51*
Cc1c(C(=O)Nc2ccc(-c3nc4cc(Cl)ccc4o3)cc2)oc2ccccc12	112µM*[quencher]	.	-10%	.
C=CC1=C2C=C(C3CC3)N(CCN3CCOCC3)C=C2C(=O)C(C)(OC(=O)c2ccco2)C1=O (configuration not stated)	0%[11.2 µM]	-11%[14.2 µM]	1%[11.2 µM]	-22
CCc1nn(CC(=O)NCc2ccc(OC)c(OC)c2)c(=O)c2cc3sc(C)cc3n12	-10%	.	4%	.
CCCOc1ccc(N)cc1N	-9%	14%	-24%	-66*
CC(=O)Nc1ccc(S(=O)(=O)NC2=NCN(C(C)C)CN2)cc1	13µM*[quencher]	.	-4%	.
CO/N=C(/C(=O)NC1C(=O)N2C(C(=O)O)=C(CSc3nc(=O)c(O)nn3C)CSC12)c1csc(N)n1 (configuration not stated)	-2%	-6%	-7%	0
Nc1nc(-c2c[nH]c3ccccc23)cs1	35µM*[fluorescent]	97%	17%	-9
SMILES	TexasRed fluor	RGS12 GoLoco inh	TRb-SRC2 inh	Coupling enz
COc1ccc(NC(=O)Cn2c(=O)c3cc(Cl)ccc3n3nncc23)cc1	0.35µM*[quencher]	.	-23%[53 µM]	.
CCOC(=O)N=Nc1c2ccccc2c2nc3no[nH]c3nc12	-1%	2%	-2%	-51*
COCC1CCN(C(=O)c2cc(COc3ccccc3SC)on2)C1 (configuration not stated)	.	.	.	0
COc1ccc(C(=O)CC2(O)C(=O)N(Cc3cccc(C(F)(F)F)c3)c3ccccc32)cc1 (configuration not stated)	2%	.	4%	.
CCCC[C@]12Cc3ccccc3C(O1)c1c(cc(-c3ccccc3)oc1=O)O2	.	.	.	-31*
Cc1ccc(C)c(NC(=S)Nc2cccc3cnccc23)c1	-3%	8%	1%	-37*
